Screens from PubChem BioAssay.
SRC2 TRFRET art – flags TR-FRET format artefacts in PPARgamma SRC-2 recruitment agonist screen | TR-FRET ratio at 8 µM | TR-FRET artefact counter-screen; active compounds read high | hit rate 0.4% among 200,000
PPARg SRC-3 ag – promotes SRC-3 coactivator recruitment by human PPARgamma | biochemical PPARgamma/SRC-3 coactivator recruitment assay | activation, % at 8 µM | hit rate 0.26% among 200,000 | AID 731; in the data active means activation above about 23%;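 further: 0% = DMSO and 100% = reference agonist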
Target sequence (P37231 whole entry, looked up): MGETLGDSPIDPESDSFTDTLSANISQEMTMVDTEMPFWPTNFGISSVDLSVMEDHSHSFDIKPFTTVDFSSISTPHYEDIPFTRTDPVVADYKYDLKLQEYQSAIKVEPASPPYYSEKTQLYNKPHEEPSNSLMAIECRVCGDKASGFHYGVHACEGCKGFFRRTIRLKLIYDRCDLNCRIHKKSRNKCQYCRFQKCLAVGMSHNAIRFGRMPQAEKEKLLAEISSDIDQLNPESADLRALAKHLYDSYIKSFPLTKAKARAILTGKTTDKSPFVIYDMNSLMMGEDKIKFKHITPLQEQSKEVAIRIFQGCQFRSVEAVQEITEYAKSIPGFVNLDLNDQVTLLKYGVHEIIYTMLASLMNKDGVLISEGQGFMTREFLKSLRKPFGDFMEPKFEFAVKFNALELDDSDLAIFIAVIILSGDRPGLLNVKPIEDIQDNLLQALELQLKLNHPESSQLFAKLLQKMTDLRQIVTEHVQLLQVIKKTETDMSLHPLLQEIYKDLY
SRC3 TRFRET art – flags TR-FRET format artefacts in PPARgamma SRC-3 recruitment agonist screen; hit rate 0.39% among 99,000; TR-FRET artefact counter-screen, PPARgamma/SRC-3 format; active compounds read high; AID 1048; TR-FRET ratio at 8 µM
PPARg SRC-1 ag – PPARgamma-driven SRC-1 recruitment agonism; activation, % at 8 µM; hit rate 0.41% among 200,000; P37231; PPARgamma-SRC-1 coactivator recruitment biochemical assay; in the data active means activation above about 19%;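 further: 0% = DMSO and 100% = reference agonist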
SRC1 TRFRET art – counter-screen for PPARgamma SRC-1 recruitment agonists: TR-FRET artefact; TR-FRET ratio at 8 µM; TR-FRET detection artefact counter-screen, emission ratio; active compounds read high; AID 1051; hit rate 0.34% among 99,000; in the data active means TR-FRET ratio above about 2300
PPARg SRC2 recr – agonists of SRC-2 recruitment by human PPARgamma. P37231. PPARgamma LBD-SRC-2 recruitment, biochemical. activation, % at 8 µM. hit rate 0.34% among 200,000. AID 1032; in the data active means activation above about 22%;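 further: 0% = vehicle and 100% = reference agonist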
An asterisk follows results filed as active; x = not tested or not shown. Most compounds without a hit are left out; they make up all but 0.9% or so of the library. Unless noted, no stated cut-off is given here; in the data, active means TR-FRET ratio above about 2000; inactive means the rest.

SMILES | SRC2 TRFRET art | PPARg SRC-3 ag | SRC3 TRFRET art | PPARg SRC-1 ag | SRC1 TRFRET art | PPARg SRC2 recr
CNC(=O)/C(=C\c1ccc([N+](=O)[O-])cc1)NC(C)=O | 1449 | -4 | x | -2 | x | 2
COc1ccc(C(=O)Nc2scc(-c3ccc(Cl)cc3Cl)c2C(N)=O)cc1 | 1986* | 3 | x | 3 | x | 1
COc1cc(NC(=O)c2ccc(Cl)cc2Cl)ccc1-c1cc2ccccc2oc1=O | 2335* | 18 | x | 13 | x | 17
Cc1ccc(NC(=O)CN(C)C(=S)NC2CC2)cc1 | 1539 | 2 | 1529 | 26* | 2119 | 6
CCc1ccc2nc(N3C(=O)C(O)=C(C(=O)c4ccco4)C3c3cccs3)sc2c1 (configuration not stated) | 2282* | 28* | x | 29* | x | 36*
CCOC(=O)c1sc(=NC(=O)c2ccc(OC)c(OC)c2)n(C)c1C | 1525 | 1 | x | 80* | x | 4
CCN(CC)CCCNC(=O)c1ccc2c(SCC(=O)O)c3c(nc2c1)CCC3 | 1661 | 5 | 1780 | 9 | 1924 | 23*
CC(=O)Nc1c(O)nc(SCC(=O)Nc2cccc(C)c2)[nH]c1=O | 1625 | 2 | x | -1 | x | 0
CC(=O)c1cccc(NC(=O)c2cc3ccccn3n2)c1 | 1832 | 4 | x | 6 | x | 24*
O=C(Nc1nc(-c2ccccc2)nc2ccccc12)c1ccc(F)cc1 | 1915 | 34* | 2774* | -1 | 1991 | 11
Cc1ccc(S(=O)(=O)N2CCOCC2)cc1NC(=O)CSc1nnc2cc(C)c3ccccc3n12 | 1791 | 3 | 1734 | 5 | 2009 | 8
O=[N+]([O-])c1ccc(N/N=C/c2c[nH]c3ccccc23)cc1 | 1738 | 6 | x | -1 | x | 12
CC(/C=N/NC(=O)NC1CCCCC1)=C\c1ccccc1 | 2081* | 2 | 1722 | -1 | 2009 | 7
COc1ccc2nc(C)cc(SCC(=O)Nc3c(C)cccc3C)c2c1 | 1994* | 10 | 2003 | -3 | 2033 | 26*
Cc1cccc(NC(=O)C2CCN(S(=O)(=O)c3c(C)[nH]c(=O)[nH]c3=O)CC2)c1 | 1997* | 4 | 1709 | 6 | 1982 | 5
O=C(CSc1nc2ccccc2c(=O)n1-c1ccc(F)c(Cl)c1)Nc1cccc(S(=O)(=O)N2CCOCC2)c1 | 1756 | 5 | 1729 | -3 | 2035 | 8
Cc1nnc(SCC(=O)Nc2ccc(S(=O)(=O)N3CCCC3)cc2)n1N | 1640 | 0 | x | 6 | x | 5
COc1ccc(NC2=C3CC(C)CC=C3N(c3ccc(OC)cc3)C2=O)cc1 (configuration not stated) | 1659 | 8 | 1614 | 0 | 1798 | 3
O=C(Nc1ccc2nn(-c3ccccc3)nc2c1)c1ccc2c(c1)OCO2 | 1492 | -6 | x | 6 | x | 22*
COC(=O)c1cc(CNC(=O)c2cccc(Cl)c2Cl)ccc1OC | 1586 | -2 | 1651 | 4 | 1933 | -2
CC(=O)c1c(N2CCN(c3ccc(F)cc3)CC2)nc(=S)n(Cc2ccccc2)c1C | 1479 | 4 | 2117* | 6 | 1739 | 2
Cn1c(=O)cc(SCC(=O)NCCC2=CCCCC2)c2ccccc21 | 1894 | 8 | 1753 | 5 | 1986 | 12
COc1ccc(C(=O)NCC(=O)NCC(=O)OCc2ccc(Br)cc2)cc1 | 1543 | 5 | 1553 | -2 | 1726 | 9
COc1ccc(-n2c(O)c(/C=N/NS(=O)(=O)c3cccc([N+](=O)[O-])c3)c3ccccc3c2=O)cc1OC | 1428 | 6 | 1532 | 22* | 1942 | -5
Cc1cc(NC(=O)CN2C(=O)NC3(CCC(C)CC3)C2=O)no1 (configuration not stated) | 1764 | 5 | 1468 | 5 | 2022 | 22*
SMILES | SRC2 TRFRET art | PPARg SRC-3 ag | SRC3 TRFRET art | PPARg SRC-1 ag | SRC1 TRFRET art | PPARg SRC2 recr
O=C(Nc1cccnc1)c1cc(-c2ccc3c(c2)OCO3)on1 | 1992* | 19 | x | 12 | x | 20
CC(=O)c1c(C)[nH]c(C(=O)CSc2nnc(-c3ccco3)o2)c1C | 1762 | 4 | 1786 | 10 | 1872 | 10
CC(C)C(C)(C#N)NC(=O)CSc1nc2scc(-c3ccc(F)cc3)c2c(=O)n1Cc1ccccc1 (configuration not stated) | 2522* | 6 | 2793* | 1 | 2769* | -5
N#Cc1c(N)nc(SCC(=O)C23CC4CC(CC(C4)C2)C3)c(C#N)c1-c1ccc(Cl)cc1 | 1336 | 4 | x | 99* | x | 2
COc1ccc(-c2nnc(SCC(=O)NCc3ccco3)n2C)cc1 | 1528 | -8 | x | -5 | x | 1
NC(=O)C1=C[C@@H](c2ccc(C(F)(F)F)cc2)C[C@@H](OCCCCO)O1 | 1500 | 8 | 1489 | 2 | 1647 | 8
CCOC(=O)n1cc(-c2cnc(CNC(=O)C(C)(c3ccccc3)c3ccccc3)o2)c2ccccc21 | 1921 | -3 | 1588 | 9 | 1619 | 28*
O=c1cc(Cn2ccnc2)c2cc3c(cc2o1)CCC3 | 1355 | 29* | x | 0 | x | 0
COc1ccccc1C(=O)Nc1nnc(-c2ccco2)s1 | 1757 | 6 | x | 7 | x | 9
COc1ccc(C2(O)CCN(CC(=O)Nc3nccs3)CC2)c(OC)c1 | 1972* | 1 | x | 8 | x | 4
CCCCn1c(-c2cc(Cl)ccc2OC)n[nH]c1=S | 1787 | 19 | x | 14 | x | 22*
Cc1ccc(S(=O)(=O)N2CCCN(S(=O)(=O)c3ccc4c(c3)OCCO4)CC2)cc1 | 1679 | -10 | x | 7 | x | 5
N#Cc1c(N)nc(SCC(=O)NC2CCCCC2)c(C#N)c1-c1ccc(Cl)cc1 | 1518 | 2 | x | 43* | x | 4
COC(=O)C(/C=N/OCc1ccc([N+](=O)[O-])cc1)NC(=O)c1cccc(Cl)c1 (configuration not stated) | 1588 | 7 | x | -5 | x | 9
COc1ccc(CCNCC2C(Oc3ccc(Cl)cc3)C(=O)N2c2ccccc2C)cc1OC (configuration not stated) | 1735 | 3 | 1612 | 10 | 1896 | 2
O=C(C1CC1)N1CCN(S(=O)(=O)c2ccc3c(c2)OCCO3)CC1 | 1622 | 9 | 1484 | 9 | 1738 | 0
COC(=O)c1cc(OC)c(OC)cc1NC(=O)CSc1nnnn1Cc1ccccc1 | 1514 | -3 | x | -2 | x | 4
O=C1CCCN1CCNC(=S)Nc1ccccc1 | 1426 | 11 | x | 1 | x | 0
Cc1ccc2nsnc2c1S(=O)(=O)N1CCN(Cc2ccc3c(c2)OCO3)CC1 | 1701 | 8 | x | 9 | x | 15
Cn1c2ccccc2c2cc(C(=O)OCC(=O)N3CC(=O)Nc4ccccc43)sc21 | 2536* | 1 | x | 1 | x | 2
O=C(NCCCCCCNC(=O)c1ccc(Br)s1)c1ccc(Br)s1 | 2455* | 1 | x | -9 | x | 5
c1ccc2[nH]c3cc4ncnc4cc3nc2c1 | 1543 | 15 | 1699 | 22* | 1830 | 8
Cc1cccc(NC(=O)CSc2c3c(nc4ccccc24)CCC3)n1 | 1518 | 5 | 1583 | -3 | 1807 | 7
CC1CCN(C(=O)COc2cccc3c2CCN(Cc2ccccc2)C3=O)CC1 | 1522 | -2 | 1347 | -2 | 1737 | -9
O=C(Nc1ccccc1-c1nc2ccccc2s1)c1cccnc1 | 4568* | 2 | 1465 | 0 | 1745 | 6
COc1ccc(/C(N)=N/OC(=O)CN(C)S(=O)(=O)c2ccc(C)cc2)cc1 | 1857 | 5 | 1722 | 22* | 1999 | 4
